Source: PubChem BioAssay AID624404 (Broad Institute, 2012)
The campaign covered roughly 1,800 compounds. About 710 (39%) were called active. Not shown: some 28% with an inconclusive outcome. A selection follows. Potency and affinity values are given separately. Values without a mark were called inactive.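 Rule for the calls: active = luciferase signal rise whose fitted curve crosses a set activity limit at or below the top valid tested dose; inconclusive = flat fit with 30 to 70% rise, or poor fit; inactive = signal falling, flat within 30%, or crossing above top dose.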

Assay: luciferase activators in glycosylation-insensitive reporter cells, dose response, counter-screen for N-linked glycosylation inhibitor project, D54 LucT cells, luminescence, cherry pick (AID 624404);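 note: 0% = median neutral control signal and 100% = twice that signal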
Details: D54 LucT luciferase reporter counterscreen, 24 h; series mostly up to 19.5 µM; activity increase (luciferase signal): at the top concentration

SMILES	activity increase (luciferase signal) [%]
CCN(CC)CCC(=O)Nc1cccc2c1C(=O)c1ccccc1C2=O	16.2
CCN(CC)CCn1c2ccccc2c2cnc(N)c(C#N)c21	-41.8
O=C(C=Cc1ccc2c(c1)OCO2)C=Cc1ccc2c(c1)OCO2	11.4
CC(=O)C1=C(C)OC(N)=C(C#N)C1c1cc([N+](=O)[O-])ccc1Cl (stereo not given)	-7.35
CCN1C(=O)c2cccc3c(S(=O)(=O)N4CCC(C)CC4)ccc1c23	19.7
C=CCN(CC=C)C(=O)CN1C(=O)NC(C)(c2ccc3cc(OC)ccc3c2)C1=O (stereo not given)	-2.95
Cc1ccc(CCC(=O)Nc2ncc(Cc3cc(Cl)ccc3Cl)s2)o1	6.25
COc1ccc(-c2nc(NC(=O)C3CC(=O)N(c4ccc5c(c4)OCCO5)C3)sc2C)cc1 (stereo not given)	-41.9
CCCCCCCCCCCCCCCC[n+]1ccc(/C=N/O)cc1	-67.7
CCOC(=O)C(C)Oc1cccc2c(=O)n(CC(=O)NCc3ccc(F)cc3)ccc12 (stereo not given)	13.6
Cc1ccc(CNC(=O)Cc2ccc(Br)cc2)cc1	46.7
COc1ccc(CCn2c(=N)c(C(=O)NCc3ccco3)cc3c(=O)n4ccccc4nc32)cc1	-8.69
CCN(CC)CCNC(=O)c1cc2c(-c3ccc(Cl)cc3)nn(C)c2s1	49.2
COc1ccc(NC(=O)C2(C)Cc3c(-c4cccc(C(N)=O)c4)ccnc3O2)cn1 (stereo not given)	7.81
CC1(C(=O)NCc2ccccc2)Cc2c(-c3ccc4c(c3)OCO4)ccnc2O1 (stereo not given)	17.4
CC1(C(=O)NCc2ccccc2)Cc2c(-c3ccccc3)ccnc2O1 (stereo not given)	2.35
CC1(C(=O)Nc2ccc(Cl)cc2)Cc2c(-c3cccc(C(N)=O)c3)ccnc2O1 (stereo not given)	45.1
CC(=O)c1cccc(-c2ccnc3c2CC(C(=O)NCc2ccco2)O3)c1 (stereo not given)	22.9
COc1ccccc1C(=O)Nc1nnc(CCc2ccccc2)s1	66.8
CN(C)S(=O)(=O)c1ccc(N2CCCC2)c(C(=O)Nc2nc(-c3ccc(F)cc3)cs2)c1	11.7
CC(C)(C)n1nnnc1C(c1ccccc1)N1CCc2ccccc2C1 (stereo not given)	29.5
Nc1ncnc(Sc2ccc(Cl)cc2)c1[N+](=O)[O-]	-13.9
CCC1=Nc2cc(C(=O)NCCCOC)ccc2Sc2ccccc21	-3.33

SMILES	activity increase (luciferase signal) [%]
Cc1cccn2c(=O)c3cc(C(=O)NCCN4CCOCC4)c(=N)n(CCc4ccccc4)c3nc12	-13.9
CCNC(=O)c1cc2c(=O)n3cccc(C)c3nc2n(CCc2ccccc2)c1=N	3.44
NNC(=O)c1oc2nc(-c3ccco3)cc(-c3ccco3)c2c1N	37.9
O=C(NCc1ccco1)c1nn2c(C(F)(F)F)cc(-c3cccs3)nc2c1Br	-13.3
COc1ccc(C(=O)NCc2nnc(SCC(=O)NO)n2Cc2ccccc2)cc1	26.2
Cn1nc(C(F)(F)F)c(/C=N/OC(=O)c2ccccc2Cl)c1SCc1ccccc1Cl	-45.1
Clc1ccc(C2=Nn3c(nnc3-c3cc(-c4ccccc4)n[nH]3)SC2)cc1	-0.549
COc1ccc(OC)c(-c2nnc3n2N=C(c2ccc(OC)c(OC4CCCC4)c2)CS3)c1	-37.9
S=c1[nH]nc(-c2cc(-c3ccccc3)n[nH]2)n1/N=C/C(Br)=C/c1ccccc1	-47.3
CC(Oc1ccc2c(c1)c1ccnc3c4ccccc4c(=O)n2c13)C(=O)NCCN1CCOCC1 (stereo not given)	-14.3
Oc1ccc(NCc2ccccc2OCc2ccccc2)cc1	24.2
CCn1c2ccccc2c2cc(NC(=O)COC(=O)c3ccc(O)cc3)ccc21	5.23
c1ccc2c(c1)c1c(c3ccccc32)CN2CCCC2C1 (stereo not given)	0.935
Cc1cc([N+](=O)[O-])ccc1Nc1nc2ccccc2n2cnnc12	0.819
FC(F)(F)c1nnc2c(Sc3ccc(Cl)cc3)nc3ccccc3n12	-57
Cc1nnc2c(NCCC(C)C)nc3ccccc3n12	38.9
CCN(CC)CCCNc1cc(C)c(C#N)c2nc3ccccc3n12	-16.2
Cc1ccc(NC(=O)c2cc(S(=O)(=O)N(C)C)ccc2N2CCCC2)cc1F	18.8
COc1ccc(S(=O)(=O)Nc2c(C(=O)O)[nH]c3ccc(OC)cc23)c(OC)c1	26.5
COc1cc(NC(=O)c2cc(-c3ccccc3)nc3c2cnn3C(C)C)cc(OC)c1OC	-29.9
COc1cc(-c2noc(C)c2/C=C/c2ccc(OC(C)=O)cc2)cc(OC)c1OC	11.2
NC(=O)c1cccc(Nc2nc(C(N)CCc3ccccc3)cs2)n1 (stereo not given)	7.8
CCOC(=O)C1CCN(S(=O)(=O)Cc2ccccc2)CC1	46

SMILES	activity increase (luciferase signal) [%]
O=C1CCCC2=C1C(c1ccco1)Nc1ccc(C(=O)c3ccccc3)cc1N2 (stereo not given)	41.2
CCCn1c2ccccc2c2cnn(CC(=O)NC3CCCC(C)C3C)c(=O)c21 (stereo not given)	-3.18
COc1ccc(N(CC(=O)Nc2cc(Cl)ccc2OC)S(=O)(=O)c2c(C)noc2C)cc1	-20.4
CCOc1ccccc1NC(=O)CN(c1ccc(OC)cc1)S(=O)(=O)c1c(C)noc1C	52.5
COc1ccc(OC)c(N(CC(=O)Nc2cccnc2)S(=O)(=O)c2ccc(C)cc2)c1	4.3
CN(C)Cc1c(O)ccc2c1O/C(=C\C=C\c1ccccc1)C2=O	31.8
O=C(CCl)N1CCCC1c1ccc2c(c1)OCCO2 (stereo not given)	-11.8
CC(C)C(=O)Nc1ccc(C(=O)N/N=C/c2cc(Br)cc(Br)c2O)cc1	11.7
COc1ccc(/C=N/NC(=O)c2ccc(COc3ccccc3Cl)o2)c(OC)c1C	27.4
Cc1cc2nnc(SCC(=O)NCc3cccs3)n2c2ccccc12	45.3
CNC(=O)c1cccc2nc3ccccc3nc12	-11.8
Cc1cc(C)c(C)c(OC(=O)c2sc(Cl)nc2C)c1	-28.2
CCOC(=O)c1ccc(Oc2cc(C)nc(SC)n2)cc1	-2.48
CCOC(=O)c1ccc(N=c2sc(C(=O)OC)cc(=O)n2Cc2ccco2)cc1	-0.7
CCn1cc([N+](=O)[O-])c(C(=O)Nc2nc(-c3ccc(C)c(C)c3)c(C)s2)n1	-9.26
COc1cccc(Oc2ccc(C(F)(F)F)cc2NC(=O)CN2C(=O)NC3(CCCC3)C2=O)c1	19.9
COC(=O)c1cc(OC)c(OC)cc1NC(=S)NC(=O)c1ccco1	17.6
c1ccc(CNc2nc(NCCc3ccncc3)c3sccc3n2)cc1	-4.58
Cc1cc(NCCCN(C)C)n2c(nc3ccccc32)c1C#N	-10.7
CN(C)CCCNc1c2c(nc3ccccc13)CCC2	0
CN(C)CCOc1nc(-c2ccccc2)nc2c1oc1ccccc12	14.3
CCN(CC)CCCNc1nc2ccccc2c2nc(-c3ccncc3)nn12	-2.43
O=C(CSc1ncnc2nc[nH]c12)c1ccc([N+](=O)[O-])cc1	-6.76

SMILES	activity increase (luciferase signal) [%]
COc1cc(COCC(O)CN2CCN(CCN3C(=O)c4cccc5cccc(c45)C3=O)CC2)cc(OC)c1OC (stereo not given)	-1.72
COc1cc(C(=O)OCC(=O)c2cc(C)n(C)c2C)cc(OC)c1OC	13.5
C=CCOc1ccc2nc(NC(=O)OC)[nH]c2c1	11.3
Cc1noc2ncnc(Sc3ccccc3Cl)c12	39.8
CCc1nn2c(N(C)CCO)cc(C)nc2c1-c1ccc(F)cc1	3.57
OC1CCCN(Cc2c3ccccc3cc3ccccc23)C1 (stereo not given)	36
CN(C)CCNC(=O)c1cccc2nc3c(ccc4ccccc43)nc12	34.8
CCOC(=O)c1cnc2c(C)cc(C)cc2c1NCCCN1CCOCC1	34.1
CCOC(=O)c1cc2sccc2n1CC(=O)N1CCc2ccccc21	38.1
COc1cc(-c2noc(C)c2/C=C/c2ccc(N)cc2)cc(OC)c1OC	4.57
Cc1ccc(Nc2nnc(SCC(=O)Nc3ncc(S(=O)(=O)c4ccc([N+](=O)[O-])cc4)s3)s2)cc1	35.6
CCOC(=O)c1c(C)oc2c(F)c(F)c(F)c(F)c2c1=O	-70.7
CCOc1ccc2c(c1)C(=NNC(=O)c1ccncc1)c1cc(OCC)ccc1-2	-20.8
CNc1ccc(Br)cc(C(=O)/C=C/c2cccc(OC)c2OC)c1=O	17.9
COC(=O)c1ccc2c(=O)n(Cc3ccco3)c(SCC(=O)Nc3cc(C)on3)nc2c1	-15.7
COc1ccc(C(=O)CSc2nn3c(=O)c(C(C)(C)C)nnc3s2)cc1	22.2
CCN(CC)C(=O)CSc1nc2c(sc(=S)n2-c2ccccc2)c(=O)n1Cc1ccco1	-39.3
CCOC(=O)c1ccc(/C=C2/C=C(c3ccccc3)N(c3ccc(Cl)c(C(=O)O)c3)C2=O)cc1	-17
Cn1c(N)c(C(=O)COC(=O)c2cc(S(=O)(=O)N3CCOCC3)ccc2F)c(=O)n(C)c1=O	4.76
Cc1ccc(Cl)cc1N1CCN(S(=O)(=O)c2ccc(-c3ccc(=O)[nH]n3)o2)CC1	30.2
CCCn1c(=N)n(CC(=O)c2ccc([N+](=O)[O-])cc2)c2ccccc21	58.5
